Results filed as inconclusive are left out. Where a call stands in place of a potency, no number is given. Active and inactive are the calls of the source. Calls follow the shape of the dose curve; as a rule, active = well fitted inhibition curve with a large enough effect; inconclusive = small, poorly fitted or top-dose-only effect; inactive = flat fitted curve, though single readings scatter.
Each molecule was assayed on ICS (assay: qHTS profiling for inhibitors of Plasmodium falciparum proliferation (AID 504749; also: nearly all actives have a fitted effect of over 60% in size)). Conditions: P. falciparum in erythrocytes, SYBR Green DNA, 72 h; series mostly up to 28.7 µM.
How it was run: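 Three-day growth assay of blood-stage parasites in erythrocytes (0.3% parasitemia, 2.5% hematocrit) at 37 C, 5% CO2, quantified by SYBR Green DNA staining after overnight detergent lysis.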
Potency is read from the fitted curve at half-maximal effect.

Compound	Potency
CCCCCCCCCCCCCCCC(=O)OC[C@H](O)[C@H]1OC[C@@H](O)[C@@H]1O	inactive
CCCCC(=O)OCC(=O)[C@]1(O)Cc2c(O)c3c(c(O)c2[C@H](OC2CC(NC(=O)C(F)(F)F)C(O)C(C)O2)C1)C(=O)c1c(OC)cccc1C3=O (some centres not stated)	794 nM (active)
C[C@H]1OC(OC2C(O)[C@@H](O)C(OC3C(O)[C@@H](O)C(O)O[C@@H]3CO)O[C@@H]2CO)[C@H](O)C(O)C1N[C@H]1C=C(CO)[C@@H](O)[C@H](O)C1O (some centres not stated)	inactive
CCN(CC)CC(=O)Nc1c(C)cc(C)cc1C	inactive
CC(=O)N[C@H]1[C@H](O[C@@H]2c3ccc(c(Cl)c3)Oc3cc4cc(c3O[C@@H]3O[C@H](CO)[C@@H](O)[C@H](O)C3C)Oc3ccc(cc3Cl)C[C@H]3NC(=O)[C@@H](N)c5ccc(O)c(c5)Oc5cc(O)cc(c5)[C@H](NC3=O)C(=O)N[C@H]4C(=O)N[C@H]3C(=O)N[C@@H]2C(=O)N[C@@H](C(=O)O)c2cc(O)cc(O[C@H]4O[C@H](CO)[C@@H](O)C(O)[C@@H]4O)c2-c2cc3ccc2O)O[C@H](CO)[C@@H](O)[C@@H]1O (some centres not stated)	inactive
NC(=O)c1ncn(C2OC(CO)C(O)C2O)c1N (configuration not stated)	inactive
C[C@H]1[C@@H](OC(=O)CCC(=O)O)OC2OC3(C)CC[C@H]4[C@H](C)CC[C@@H]1[C@@]24OO3 (some centres not stated)	3.2 nM (active)
CC1(Cn2ccnn2)[C@H](C(=O)O)N2C(=O)C[C@H]2S1(=O)=O (some centres not stated)	inactive
CN(C)CC/C=C1\c2ccccc2COc2ccc(CC(=O)O)cc21	inactive
OCCN1CC(O)C(O)C(O)C1CO (configuration not stated)	inactive
COc1cc2c(cc1O)CCN[C@@]21CS[C@H]2c3c(OC(C)=O)c(C)c4c(c3C(COC1=O)N1C2C2c3c(cc(C)c(OC)c3O)CC([C@@H]1O)N2C)OCO4 (some centres not stated)	0.9 nM (active)
CC(CCC(=O)O)C1CCC2C3C(=O)C[C@@H]4CC(=O)CC[C@@]4(C)C3CC(=O)[C@]12C (some centres not stated)	inactive
O=C(OC[C@@H]1O[C@@](O)(COC(=O)c2cccnc2)[C@H](OC(=O)c2cccnc2)[C@H]1OC(=O)c1cccnc1)c1cccnc1	inactive
O=[N+]([O-])O[C@H]1CO[C@H]2[C@@H]1OC[C@H]2O	inactive
COc1cccc(OC)c1C(=O)NC1C(=O)N2C1SC(C)(C)C2C(=O)O (configuration not stated)	inactive
NC[C@@H]1O[C@H](OC2[C@@H](CO)O[C@@H](OC3[C@H](O)[C@H](N)C[C@H](N)[C@H]3OC3O[C@H](CO)[C@@H](O)[C@H](O)[C@@H]3N)[C@H]2O)C(N)[C@H](O)[C@@H]1O (some centres not stated)	inactive
Cc1ccc(S(=O)(=O)NC(=O)NC(C)Cc2ccccc2)cc1 (configuration not stated)	inactive
OCCOC[C@H]1O[C@H](OCCO)[C@H](OCCO)[C@@H](OCCO)[C@@H]1OCCO (tested in a mixture with another compound)	inactive
C[S+](C)CC[C@H](N)C(=O)O	inactive

Compound	Potency
CC[C@@H]1/C=C(\C)C[C@H](C)C[C@H](OC)[C@H]2O[C@@](O)(C(=O)C(=O)N3CCCC[C@H]3C(=O)O[C@H](/C(C)=C/[C@@H]3CC[C@H](Cl)[C@H](OC)C3)[C@H](C)[C@@H](O)CC1=O)[C@H](C)C[C@@H]2OC	inactive
NC(=O)C1CC2(NC(=O)NC2=O)c2cc(F)ccc2O1 (configuration not stated)	inactive
CN1[C@@H]2CC[C@@H]1CC(OC(=O)[C@H](CO)c1ccccc1)C2 (some centres not stated)	inactive
CC[C@@]1(O)C[C@H](O[C@H]2C[C@@H](N(C)C)[C@@H](O[C@H]3C[C@@H](O)[C@@H](O[C@H]4CCC(=O)[C@@H](C)O4)[C@@H](C)O3)[C@@H](C)O2)c2c(cc3c(c2O)C(=O)c2c(O)cccc2C3=O)[C@H]1C(=O)OC	44.7 nM (active)
CCCCCCCCCCCC(=O)OCC(O)C1OCC(O)C1O (configuration not stated)	inactive
C/C1=C2/[N-]C(C(CC(N)=O)[C@@]2(C)CCC(=O)NCC(C)OP(=O)([O-])O[C@H]2[C@@H](O)[C@@H](n3cnc4cc(C)c(C)cc43)O[C@@H]2CO)[C@]2(C)N=C(/C(C)=C3N=C(/C=C4N=C1C(CCC(N)=O)C\4(C)C)[C@@H](CCC(N)=O)[C@]\3(C)CC(N)=O)[C@@H](CCC(N)=O)[C@]2(C)CC(N)=O.CC(=O)O.[Co] (some centres not stated)	inactive
CC1(C)OC[C@@H]2O[C@@]3(C(=O)O)OC(C)(C)O[C@@H]3[C@@H]2O1	inactive
CCC(C(=O)O)C1OC(C(C)C(O)C(C)C(=O)C(CC)C2OC3(C=CC(O)C4(CCC(C)(C5CCC(O)(CC)C(C)O5)O4)O3)C(C)CC2C)C(C)CC1C (configuration not stated)	89.1 nM (active)
O=C1C(I)=CC(=C(c2cc(I)c(O)c(I)c2)c2ccccc2C(=O)O)C=C1I	inactive
NC(=O)NC(CCC(=O)O)C(=O)O (configuration not stated)	inactive
COC1CC2CCC(C)[C@](O)(O2)C(=O)C(=O)N2CCCCC2C(=O)OC(C(C)CC2CCC(O)C(OC)C2)CC(=O)C(C)/C=C(/C)C(O)C(OC)C(=O)C(C)CC(C)C=CC=C/C=C\1C (some centres not stated)	891 nM (active)
CC(=O)OCC(=O)[C@@]1(O)CCC2C3C[C@H](C)C4=CC(=O)C=CC4(C)C3C(O)CC21C (some centres not stated)	inactive
CN[C@H](C)CCC=C(C)C	44.7 nM (active)
CC1(C)C2CC[C@]1(C)[C@@H](O)C2	inactive
OCC1O[C@H](Oc2ccc(O)cc2)C(O)C(O)C1O (some centres not stated)	inactive
Nc1nc(F)nc2c1ncn2[C@@H]1O[C@H](CO)[C@@H](O)[C@H]1O	inactive
CC1OC(OC2CCC3(C)C(CCC4C3CC(O)C3(C)C(C5=CC(=O)OC5)CCC43O)C2)CC(O)C1OC1CC(O)C(OC2CC(O)C(OC3OC(CO)C(O)C(O)C3O)C(C)O2)C(C)O1 (configuration not stated)	inactive
CC1OC(OCC2OC(Oc3c(-c4ccc(OCCO)c(OCCO)c4)oc4cc(OCCO)cc(O)c4c3=O)C(O)C(O)C2O)[C@@H](O)C(O)C1O (some centres not stated)	inactive

From PubChem BioAssay (NCATS)
